According to PubChem BioAssay (NCI):
About 79,000 compounds went through this panel and 15% of them were active in at least one assay; those are over-represented in the sample as a whole. Unmarked numbers belong to inactive results. Calls of active or inactive are those of the source. Cut-off read from the data, not from the text of the source: active = growth inhibition above about 70%; inactive = the rest.

Legend:
[1] = NCI Yeast Anticancer Drug Screen. Data for the rad50 strain (AID 155);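 note: 0% = growth of vehicle-only cultures of the same strain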; conditions: S. cerevisiae rad50 strain growth inhibition, active compounds read high
Procedure, shortened: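 Inhibition values express reduced yeast growth in compound-treated cultures relative to vehicle-treated controls.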

[2] = NCI Yeast Anticancer Drug Screen. Data for the mec2-1 strain (AID 157); conditions: S. cerevisiae mec2-1 strain, active compounds read high
Procedure, shortened: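 Growth inhibition is read against vehicle-treated controls after compound exposure of the mec2-1 yeast strain, which is defective in DNA damage repair or cell cycle control.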

[3] = NCI Yeast Anticancer Drug Screen. Data for the sgs1 mgt1 strain (AID 161);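 note: 0% = growth of cultures given vehicle only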; conditions: S. cerevisiae sgs1 mgt1 strain, active compounds read high
Procedure, shortened: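 Yeast cells carrying a defined DNA-repair defect were exposed to test compounds. Growth inhibition was measured relative to vehicle-treated controls.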

[4] = NCI Yeast Anticancer Drug Screen. Data for the cln2 rad14 strain (AID 165);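 note: 0% = growth equal to vehicle treated cultures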; conditions: S. cerevisiae cln2 rad14 strain, active compounds read high
Procedure, shortened: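 Growth inhibition, relative to vehicle-treated controls, is the read-out. The test organism is a yeast strain with defined genetic alterations, cln2 rad14.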

[5] = NCI Yeast Anticancer Drug Screen. Data for the bub3 strain (AID 167); conditions: S. cerevisiae bub3 mutant strain, active compounds read high
Procedure, shortened: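 Steps: expose the mutant yeast strain to compound; grow alongside vehicle-treated cultures; measure growth; express inhibition against the vehicle cultures.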

[6] = NCI Yeast Anticancer Drug Screen. Data for the mlh1 rad18 strain (AID 175); conditions: S. cerevisiae mlh1 rad18 strain growth inhibition, active compounds read high
Procedure, shortened: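 Cells of a genetically altered yeast strain, deficient in DNA damage repair, were treated with compound. Their growth was then compared with that of vehicle-treated cultures to give inhibition.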

[7] = at 5.0 µM (retest, dose inferred, filed as 0.5)
[8] = at 50.0 µM (retest, dose inferred, filed as 5.0)

Row | Compound | growth inhibition [1, 7] | growth inhibition [1, 8] | growth inhibition ([1]; at 50.0 µM) | growth inhibition [2, 7] | growth inhibition [2, 8] | growth inhibition ([2]; at 50.0 µM) | growth inhibition [3, 7] | growth inhibition [3, 8] | growth inhibition ([3]; at 50.0 µM) | growth inhibition [4, 7] | growth inhibition [4, 8] | growth inhibition ([4]; at 50.0 µM) | growth inhibition [5, 7] | growth inhibition [5, 8] | growth inhibition ([5]; at 50.0 µM) | growth inhibition [6, 7] | growth inhibition [6, 8] | growth inhibition ([6]; at 50.0 µM)
1 | N=C(N)c1ccc(-c2ccc(-c3ccc(C(=N)N)cc3)o2)cc1 | 17% | 88% (active) | 94.8% (active) | -6% | 52% | 89% (active) | 1% | 61% | 90.3% (active) | -2% | 35% | 75.5% (active) | 4% | 62% | 92.8% (active) | -10% | 76% (active) | 92.2% (active)
2 | O=C1CSC2(CCN(CCCN3c4ccccc4Sc4ccc(Cl)cc43)CC2)N1 | 8% | 100% (active) | 98.9% (active) | -4% | 45% | 99.1% (active) | 3% | 53% | 99.3% (active) | -11% | 100% (active) | 99% (active) | -2% | 99% (active) | 97.5% (active) | -17% | 99% (active) | 91.2% (active)
3 | CC(O)C1CCCC[N+]1(C)C (configuration not stated) | 1% | -3% | 0.05% | 5% | 8% | -6.9% | -1% | -36% | 51.5% | -5% | -6% | -7.6% | -11% | -8% | 9.45% | -17% | -3% | -18.6%
4 | O=C1/C(=C/c2ccc(Cl)c(Cl)c2)CN(C(=O)CCN2CCOCC2)C/C1=C\c1ccc(Cl)c(Cl)c1 | 99% (active) | 86% (active) | 41% | 99% (active) | 94% (active) | 85.8% (active) | 99% (active) | 92% (active) | 85.2% (active) | 90% (active) | 89% (active) | 87.3% (active) | 99% (active) | 89% (active) | 89% (active) | 99% (active) | 88% (active) | 87.5% (active)
5 | NNC(=O)c1ccc(N)cc1O | -1% | -5% | -13.6% | -3% | -1% | -13.8% | -2% | -3% | -29.2% | -2% | -11% | 75.1% (active) | -1% | -1% | -3.65% | 0% | -4% | 1.8%
6 | Oc1ccc(Br)cc1-c1nc2cc(Cl)c(Cl)cc2nc1-c1cc(Br)ccc1O | 48% | 80% (active) | 81.2% (active) | 46% | 85% (active) | 86.3% (active) | 44% | 88% (active) | 88.6% (active) | 47% | 91% (active) | 86.1% (active) | 45% | 86% (active) | 81.7% (active) | 48% | 90% (active) | 80.7% (active)
7 | O=S(=O)(N/N=C/c1ccc(Cl)cc1Cl)c1ccccc1 | -20% | -11% | -19.3% | -4% | -11% | -10.3% | 10% | -14% | -12.4% | -16% | -15% | -26.9% | 17% | 22% | -16.6% | 8% | 4% | 14%
8 | N=c1scc(-c2ccccc2)n1/N=C/c1cccnc1 | 1% | 95% (active) | 96.6% (active) | 3% | 96% (active) | 86.3% (active) | 7% | 98% (active) | 96.5% (active) | 11% | 95% (active) | 96.2% (active) | 5% | 96% (active) | 50.6% | -14% | 96% (active) | 95.8% (active)
9 | C=C(CN1CCOCC1)C(=O)c1ccccc1 | -23% | 66% | 74.5% (active) | 18% | 80% (active) | 90.2% (active) | 8% | 73% (active) | 85.5% (active) | -16% | 24% | 60.9% | 3% | 72% (active) | 91% (active) | -13% | 92% (active) | 95% (active)
